Bioassay records: PubChem BioAssay, National Center for Advancing Translational Sciences (NCATS)
TRHR PAM: allosteric enhancers of human TRH receptor; TRHR cells, fluo-8 calcium fluorescence, EC20 TRH enhancement; enhancement, % at 2 µM; 0.66% of 360,000 active; P34981; AID 493056; in the data active = enhancement above about 30%; also: 0% is about no effect
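TRHR-expressing cells loaded with fluo-8 calcium dye were read kinetically (ex 480/em 530) during compound addition, then stimulated with an EC20 of TRH (10 nM final). Enhancement of the Gq-mediated intracellular calcium response was scored.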
D1 potentiator: potentiators of human D1 dopamine receptor. AID 504651. P21728. HEK293 TREx D1 cells, calcium flux, dopamine EC20 potentiation. 0.036% of 360,000 active. potentiation, % at 10 µM; in the data active = potentiation above about 30%; also: 0% is about no effect
Target sequence (P21728 whole entry, looked up): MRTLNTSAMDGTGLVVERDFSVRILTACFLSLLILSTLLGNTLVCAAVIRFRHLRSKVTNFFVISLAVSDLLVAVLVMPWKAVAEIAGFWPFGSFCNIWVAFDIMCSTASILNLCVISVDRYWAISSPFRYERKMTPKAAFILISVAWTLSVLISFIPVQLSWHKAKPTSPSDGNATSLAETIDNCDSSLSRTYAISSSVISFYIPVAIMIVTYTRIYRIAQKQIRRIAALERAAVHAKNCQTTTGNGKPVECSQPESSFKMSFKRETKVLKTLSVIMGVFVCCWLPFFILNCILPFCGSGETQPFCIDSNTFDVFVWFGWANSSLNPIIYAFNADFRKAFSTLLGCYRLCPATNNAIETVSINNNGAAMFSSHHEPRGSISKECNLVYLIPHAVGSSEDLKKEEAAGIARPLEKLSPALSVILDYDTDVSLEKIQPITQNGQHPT
D1 agonist: activates the human D1 dopamine receptor; AID 504660; 1% of 360,000 active; P21728; activation, % at 2 µM; HEK293 T-REx D1 cells, calcium flux, agonist mode; also: 0% is about no effect
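Inducible HEK293 T-REx D1 cells, force-coupled to calcium signalling, were plated at 4000 cells/well with tetracycline and held overnight at 30 C. After no-wash calcium dye loading, compound-evoked calcium rise over 180 s flagged agonists.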
D1 antagonist: human D1 dopamine receptor antagonism | activity change, negative = inhibition, % at 10 µM | P21728 | AID 504652 | 3.2% of 360,000 active | HEK293 TREx D1 cells, calcium flux, dopamine EC80; active compounds read low; in the data active = activity change below about -30%; also: % is scaled to controls: 0 for no effect and ±100 for the full control effect
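Calcium flux readout: force-coupled, inducible Hek293 Trex D1 line, cells induced overnight at 30 C with tetracycline, dye-loaded 30–90 min at RT. Antagonism scored against EC80 dopamine challenge given 180 s after compound.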
TRHR agonist: activates the human TRH receptor | P34981 | 0.18% of 360,000 active | TRHR cells, calcium flux fluo-8, FDSS agonist mode | activation, % at 2 µM; also: 0% is about no effect
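TRHR-expressing cells, plated overnight in medium with 10% serum, were loaded with fluo-8 calcium dye at room temperature. After a 10 s baseline, library compound was pin-added and calcium release was recorded kinetically (ex 480/em 530) as agonist response.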
LDHA block: inhibitors of human lactate dehydrogenase A; P00338; purified LDHA, NADH/diaphorase-resazurin fluorescence; active compounds read low; activity change, % (values are at about 110 or 230 µM); 0.15% of 480,000 active; in the data active = activity change below about -30%;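 also: plate controls were DMSO wells for no effect and wells without enzyme for full effect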
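Human LDH5 at 2 nM final in Tris HCl pH 7.4 with 0.06 mM NADH and 0.2 mM pyruvate, reacted 5 minutes at room temperature. Remaining NADH coupled via diaphorase/resazurin; resorufin fluorescence read at 0 and 20 minutes, normalized to enzyme-free and DMSO wells.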
* hit, by the source's call; / = no result given; ! = not confirmed by another sample. In the library only some 3.6% were active in any assay of this set; here they are far more common. Rule as the data show it, unless noted: active = activation above about 30%; inactive = the rest.

SMILES	TRHR PAM	D1 potentiator	D1 agonist	D1 antagonist	TRHR agonist	LDHA block
CC(=O)c1ccc(S(=O)(=O)N2CCN(C(=O)CSc3ccc(C)c(C)c3)CC2)cc1	-2.5	-8.0	10.5	-34.0*	-2.1	0.4
C[C@]12CCC(=O)C=C1C=C[C@@H]1[C@@H]2CC[C@@]2(C)[C@H]1CC[C@@]21CCC(=O)O1	-6.2	-6.3	1.9	-34.0*	0.2	-6.2
O=C1NC(=Nc2ccccc2)/C(=C/c2ccco2)S1	-4.0	-10.6	5.6	-36.6*	1.2	-1.8
FC(F)(F)c1cccc(Nc2cc(-c3ccccc3)nc3ncnn23)c1	-2.0	-6.7	2.2	18.6	-0.2	0.4
O=C1CC(C(=O)Nc2cccc3ccccc23)C2(CCCC2)O1 (stereo not given)	0.1	1.8	34.1*	17.2	0.8	6.5
Cc1nn(C)cc1/C=N/NC(=O)C1(O)c2ccccc2-c2ccccc21	-2.3	-6.1	1.4	-34.4*	0.9	-4.0
COc1ccc2c(c1)CC(C(=O)NCCCN1CCN(c3ccccc3F)CC1)CO2 (stereo not given)	0.6	-3.1	2.7	-18.8	0.2	-6.0
O=C1C(=O)N(C2CC2)C(=O)N1Cc1ncc(-c2cccc(Cl)c2)o1	/	/	/	/	/	13.3
O=C(CNC(=S)N(Cc1ccccc1F)C1CCCCC1)NCC1CCCO1 (stereo not given)	2.9	-1.3	2.9	-45.5*	0.0	-3.7
COc1ccc(-c2nonc2NC(=O)c2ccco2)cc1OC	0.3	2.8	1.0	-36.9*	-0.2	-12.9
Brc1ccc(-c2nnc3ccc(SCc4ccco4)nn23)cc1	/	/	/	/	/	5.5
O=C(CN(Cc1ccccc1)C(=O)c1csnn1)NCc1ccccc1	-0.9	-7.5	-0.2	-66.7*	-0.6	-7.0
CCN(CC)c1ccc2cc(C(=O)NCc3ccc(F)cc3)c(=N)oc2c1	-1.5	-10.6	170.1*	-28.9	34.0*	/
CC(=O)Nc1cccc(OCC(O)Cn2c(C)nc3ccccc32)c1 (stereo not given)	-2.8	-4.1	-0.2	-69.1*	-0.1	1.3
COc1ccc(C)cc1Nc1n[n+](C)c(-c2ccc(O)cc2O)s1	12.6	-7.1	0.3	-30.1*	0.2	6.0
CCN(CC(=O)NCc1ccc(Cl)cc1)C(=O)/C=C/c1ccccc1	-6.1	1.9	-0.2	-31.2*	-0.3	-4.1
O=C(NCc1nnc(SCC(=O)N2CCCC2)o1)c1c(F)cccc1F	-2.8	3.1	4.4	10.2	0.2	-5.7
CN(C)CCCN(C(=O)CCc1ccccc1)c1nc2ccc(F)cc2s1	0.3	-6.8	31.5*	-6.0	4.2	-1.3
CCSc1nnc(NC(=O)Cc2ccc(OC)c(OC)c2)s1	-5.2	-8.8	1.6	-33.1*	-0.5	-2.1
CCN(CC)c1ccc2cc(-c3nc4ccccc4n3C)c(=O)oc2c1	30.7*	-2.5	278.2*	-14.9	144.0*	-1.5
Cc1c(NC(=O)c2cc(-n3cnnc3)ccc2Cl)cccc1-c1nc2ccccc2s1	5.3	-3.0	1.1	-39.5*	0.3	-4.5
CC(OC(=O)Cn1[nH]c(=O)c2ccccc2c1=O)C(=O)Nc1ccc(Br)cc1 (stereo not given)	/	/	/	/	/	0.3
Cc1ccc(SCCN2CCN(Cc3ccccc3)CC2)cc1	-3.9	-3.3	4.2	1.4	-1.1	-30.9*
COc1ccc(-c2cc3ccc(OS(C)(=O)=O)cc3oc2=O)cc1	/	/	/	/	/	4.3
COc1ccccc1N1CCN(C(=O)c2cc(-c3ccc(C)c(F)c3)on2)CC1	-2.8	-0.9	2.0	-80.7*	0.4	-3.7
SMILES	TRHR PAM	D1 potentiator	D1 agonist	D1 antagonist	TRHR agonist	LDHA block
CC(=O)c1ccc(OC(=O)c2ccc(Br)o2)cc1	0.3	-4.0	59.5*	-16.3	-2.0	-1.1
O=C(O)CCC(NC(=O)c1ccccc1)C(=O)O (stereo not given)	/	/	/	/	/	1.8
O=C1NC(=S)S/C1=C/c1ccc(N2CCOCC2)o1	6.2	2.5	7.5	-3.0	-0.9	9.1
O=C1N/C(=C/c2cccs2)C(=O)N1Cc1ccccc1F	-5.1	-2.6	3.2	-4.6	1.0	1.8
Cn1nc(-c2ccccc2)cc1NS(=O)(=O)c1ccccc1	3.7	-1.6	1.9	-36.3*	-1.4	-1.8
CC(C)Oc1ccccc1/C=C(/C#N)C(=O)Nc1cccc(C(F)(F)F)c1	/	/	/	/	/	4.6
CC(C)(C)c1ccc(OCc2nn3c(-c4ccncc4)nnc3s2)cc1	/	/	/	/	/	3.8
CC(C)C(NS(=O)(=O)c1cccc2nsnc12)C(=O)Nc1nc2ccc(Cl)cc2s1 (stereo not given)	-3.6	4.4	1.4	4.8	0.0	-7.2
Cc1nn(CC(=O)Nc2ccc(Br)cc2Cl)c(=O)c(C#N)c1C	/	/	/	/	/	-3.1
O=C(O)CN1C2=C(C(=O)CCC2)C(c2ccc(Cl)cc2)C2=C1CCCC2=O	/	/	/	/	/	-11.5
Clc1cccc(Cl)c1CNc1ccc(N2CCCC2)cc1	31.0*	-1.9	-0.5	1.8	0.5	20.8
Cc1ccc(NC(=O)Nc2ccon2)cc1Cl	9.8	-11.5	5.3	-30.8*	0.5	-5.4
COc1ccc(N=C2SCC(=O)N2CCc2ccc(OC)c(OC)c2)cc1	-8.3	-12.1	6.4	7.0	-0.6	-3.8
CCOC(=O)CSc1nc2sc3c(c2c(=O)n1-c1ccc(OCC)cc1)CCN(C)C3	2.9	-8.3	30.1*	6.0	8.6	-7.3
O=C(COc1ccc(C(=S)N2CCOCC2)cc1Cl)Nc1ccccc1Cl	33.7*	-3.0	8.1	14.3	0.5	-4.4
COc1cccc(CNC(=O)c2cccc(NC(=O)CC3SC(N4CCCCC4)=NC3=O)c2)c1 (stereo not given)	35.7*	-1.2	0.2	12.0	0.3	0.5
CN(C)c1ccc(/C=C/C(=O)c2ccc3c(c2)OCO3)cc1	23.5	-0.9	455.1*	4.5	121.4*	3.4
Cc1ncc([N+](=O)[O-])n1CCO	-11.3	-1.7	-0.2	11.2	-1.3	-8.5
COC(=O)c1cc(C)nc2c1c(=O)n(Cc1nc(-c3cccc(OC)c3OC)oc1C)c(=O)n2C	/	/	/	/	/	3.8
Cc1cc(O)c(C2CCCCC2)cc1C1CCCCC1	/	/	/	/	/	5.1
CNC(=O)Nc1ccc(NC(=O)C(c2ccc(Cl)cc2)C(C)C)cc1 (stereo not given)	/	/	/	/	/	0.7
COc1ccc(CN(C)C(=O)CSc2nc(-c3cccs3)nc3ccccc23)c(OC)c1OC	/	/	/	/	/	1.9
CCN(CC)c1ccc(NC(=O)C2=CC=CN3CCS(=O)(=O)N=C23)cc1	17.1	-0.5	0.8	5.3	0.9	4.9
C=C(C)COc1ccc(-c2[nH]ncc2Oc2cccc(OC)c2)c(O)c1	1.7	-4.5	5.3	-38.6*	0.2	-5.3
CCCCn1nc(C(=O)Nc2ccccc2)c2ccccc2c1=O	/	/	/	/	/	2.3
